Source: PubChem BioAssay (National Center for Advancing Translational Sciences (NCATS))
A selection: hits, their analogues and other compounds. The true share with any hit is near 19%.
HT1080 IDH1KD tx: HT-1080 IDH1 knockdown cell toxicity (counter line) | HT-1080 IDH1 knockdown viability, ATP luminescence, 48 h | Potency, µM (highest dose often 46.1 µM), inactives show at the top dose activity, negative = toxicity, most hits filed as cytotoxic | 360,000 tested, 2% active;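 further: potency means the concentration at half of the fitted maximal effect; 0% = DMSO wells and -100% = cell-free medium wells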
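IDH1KD HT-1080 cells, 750/well, RPMI + 5% FBS; compound pinned after 2 h settling; 48 h, 37 °C; CellTiter-Glo luminescence; % activity normalised to DMSO and no-cell wells; curves fitted, classed by r2 and efficacy.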
HT1080-NT tox: kills 2HG-producing HT-1080-NT fibrosarcoma cells; HT-1080-NT fibrosarcoma viability, CellTiter-Glo ATP luminescence, 48 h; Potency, µM (titrated, usually from 46.1 µM), for inactives: top-dose activity, negative = less viability, usual class: cytotoxic; 360,000 tested, 1.6% active; AID 686970;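 further: NT is the 2HG producing partner of a matched IDH1 knockdown line; potency means the concentration at half of the fitted maximal effect; 0% = DMSO-treated cells and -100% = media-only wells without cells; nearly all actives have a fitted effect of over 55% in size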
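Fibrosarcoma NT cells, 750 per well in 5% FBS RPMI, were exposed to compound for 48 hours. Viability: CellTiter-Glo luminescence.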
TDP1 cell noCPT: qHTS for Inhibitors of human tyrosyl-DNA phosphodiesterase 1 (TDP1): qHTS in cells in absence of CPT | DT40 Tdp1-/- hTDP1 cells, no CPT, ATP luminescence, 48 h | Potency, µM (series often up to 46.2 µM), without a hit: at the top dose activity change, negative = growth inhibition, hits mostly inhibitors | 420,000 tested, 15% active; further: potency means the concentration at half of the fitted maximal effect; nearly all actives have a fitted effect of over 55% in size
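Readout: luminescence from CellTiter-Glo after 30 min in the dark at RT. Cells: DT40 Tdp1-/- with stable hTDP1, 400/well. Exposure: compounds alone, ≥48 hr, 37 °C.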
TDP1 cell CPT: DT40-hTDP1 cell growth loss with CPT | 420,000 tested, 12% active | chicken DT40 Tdp1-/-;hTDP1 cells + 20 nM CPT, ATP luminescence, 48 h | AID 686979 | Potency, µM (series often up to 46.2 µM), for inactives: at the highest dose activity change, negative = growth inhibition, most hits filed as inhibitors; further: potency means the concentration at half of the fitted maximal effect; nearly all actives have a fitted effect of over 55% in size
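Chicken DT40 Tdp1-/- cells complemented with human TDP1, 400 cells/well, exposed to compounds plus 20 nM camptothecin for at least 48 h at 37 C; viability read as ATP content by CellTiter-Glo luminescence.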
IL-1B inflam inh: blocks inflammasome-driven IL-1 beta release. THP-1 LPS/ATP IL-1B secretion, AlphaLISA, 16 h; stronger effect = lower value. activity change, % at 57.5 µM. 360,000 tested, 4.7% active; in the data active means activity change below about -50%; inconclusive means mostly about -30% to -49%
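THP-1 cells pretreated 1 hr with compounds (up to 57.5 uM final), then stimulated with LPS (250 ng/mL final) plus ATP (1.25 mM final); secreted IL-1B measured by AlphaLISA after 16 hr, decreased signal indicating inhibition.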
An asterisk follows results filed as active; i = inactive; ? = inconclusive; . = no result given; [ ] = remark or other dose. Unless noted, the call rests on the fitted dose curve; in most records, active means well fitted curve in the direction sought with a large enough effect; inconclusive means small, poorly fitted or top-dose-only effect, or another doubt; inactive means no such curve, though single readings can be large; an effect the other way counts as inactive or inconclusive. Unless noted, on the % scale 0 is the no-effect control and ±100 the full control effect.

SMILES	HT1080 IDH1KD tx	HT1080-NT tox	TDP1 cell noCPT	TDP1 cell CPT	IL-1B inflam inh
O=C1CCCc2ccccc2N1Cc1c(Cl)cccc1Cl	-15%	-13%	?	-24%	-1
Cc1nc(SCc2ccc(O)c([N+](=O)[O-])c2)c([N+](=O)[O-])[nH]1	6%	9%	21µM*	21µM*	-23
CC(C)(C)Nc1nc(NC(C)(C)C)nc(-n2ccnc2)n1	-18%	-5%	-23%	?	-22
C/C(=N\Nc1cccc(Cl)c1)c1ccc(-n2ccnc2)cc1	-26%	-13%	16µM*	?	?
CN(C)S(=O)(=O)c1ccc(C(=O)OCC(=O)NC(=O)NCc2ccccc2)cc1	4%	-5%	-5%	2%	9
COc1ccc(CCCNC(=O)CC#N)cc1OC	14%	11%	-6%	11%	10
Cc1ccc(NC(=O)c2oc3ccccc3c2NC(=O)c2cc3ccccc3o2)cc1	.	.	16µM*	?	.
O=C(N/N=C/c1ccc([N+](=O)[O-])o1)C1CC1	?	-13%	23µM*	7.3µM*	13
CC(C)CN1C=C2C(=O)C(C)(OC(=O)CCc3ccccc3)C(=O)C=C2C=C1c1ccc(C#N)cc1 (stereo unspecified)	3%	-1%	18µM*	21µM*	-2
Cc1cc(OCc2cccc(Cl)c2)c(C)cc1CN1CCOCC1	-21%	-6%	?	18µM*	-1
COc1cccc2c(N/N=C/c3ccc(O)c(O)c3)cc(C)nc12	5%	1%	-18%	18%	23
CC(=O)Nc1ccccc1/C=C/c1ccc2c(C)cc(C)c(O)c2n1	19%	19%	16µM*	?	1
CCCn1c(=S)[nH]c2cc(C(=O)N(CCO)Cc3ccccc3)ccc2c1=O	-1%	-1%	-24%	-17%	26
Cc1ccc2c(c1)c1c(n2CC(O)Cn2c(C)nc3ccccc32)CCCC1 (stereo unspecified)	?	?	?	23µM*	-11
CCOc1ccc(CCNC(=O)C2CCN(S(=O)(=O)N3CCC(C)CC3)CC2)cc1OCC	0%	0%	?	?	1
CC(C)OCCCN1CN(S(=O)(=O)c2cccs2)c2nc3ccccc3nc21	-8%	-1%	-24%	-14%	-28
Cn1ccc2c(-c3cccc4ccccc34)cc3c(c21)C1CCC3C1 (stereo unspecified)	-10%	-4%	?	-51%	19
CCc1ccccc1NC(=S)N=Nc1c(O)n(C)c2ccc(S(=O)(=O)N3CCOCC3)cc12	-22%	-12%	5.8µM*	5.2µM*	0
CCOC(=O)[C@]12CCCC=C1N(Cc1ccc(Cl)cc1Cl)C(=O)[C@H](CC(=O)NCC1CCCCC1)C2	?	?	?	23µM*	-62*
O=C1CC(SC(=Nc2ccccc2)Nc2ccccc2)C(=O)N1c1ccc(Cl)cc1 (stereo unspecified)	-12%	-13%	?	?	15
COc1cc(NC(=O)NC2Cc3ccccc3C2)cc(OC)c1	5%	-5%	-29%	3%	-1
CCNC(=S)N/N=C/c1cn(Cc2ccccc2F)c2ccccc12	2%	-5%	5.8µM*	6.5µM*	-19
Cc1ccc(O)c(C(CC(=O)NC2CCCCC2)c2ccccc2)c1 (stereo unspecified)	-21%	-8%	23µM*	-67%	?
C[C@H](CO)N1C[C@H](C)[C@@H](CN(C)C(=O)Nc2ccc(C(F)(F)F)cc2)Oc2ccc(NS(=O)(=O)c3ccccc3)cc2C1=O	-24%	-14%	?	3.7µM*	-12
COc1ccc(S(=O)(=O)NCc2cccnc2)cc1	1%	-5%	3%	-18%	29
SMILES	HT1080 IDH1KD tx	HT1080-NT tox	TDP1 cell noCPT	TDP1 cell CPT	IL-1B inflam inh
COC(CNc1ccc([N+](=O)[O-])c(NCC(OC)OC)c1C#N)OC	-10%	3%	-28%	2%	-13
CCCOc1ccc(-c2csc(N)n2)cc1[N+](=O)[O-]	11%	1%	10µM*	15µM*	-28
CCC1CCc2sc(C(=O)NCC(c3ccccc3OC)N3CCCC3)cc2C1 (stereo unspecified)	?	?	21µM*	16µM*	-22
Cc1cc(N2CCN(C(c3ccnc4ccccc34)c3nnnn3-c3c(C)cccc3C)CC2)c2ccccc2n1 (stereo unspecified)	-18%	-14%	4.6µM*	6.5µM*	-56*
O=C(c1cccc(F)c1)N1CCC[C@@]2(CCN(c3cccc(-c4ccccc4)c3)C2)C1	.	.	21µM*	21µM*	.
CCCn1c(=O)c2sccc2n2c(CCCC(=O)NCc3ccco3)nnc12	-9%	-2%	-11%	-28%	3
Cc1sc2ncnc(NCCc3ccc(S(N)(=O)=O)cc3)c2c1C	?	-20%	1.5µM*	2.9µM*	-19
Cc1cccc(S(=O)(=O)NC2CCCCCCC2)c1	-8%	-13%	?	21µM*	-6
CN1CCN(C(=O)C[C@H]2CC[C@H]3[C@@H](COC[C@@H](O)CN3C(=O)C3CCCC3)O2)CC1	14%	23%	4%	-2%	-2
COc1cccc(C2C(C(=O)Nc3ccc(Cl)cc3)=C(C)Nc3c(C(=O)Nc4ccccc4)cnn32)c1OC (stereo unspecified)	.	.	?	23µM*	.
O=C(N/N=C/c1ccc(-c2cccc([N+](=O)[O-])c2)o1)[C@H]1C[C@@H]1c1ccccc1	-2%	4%	16µM*	29µM*	-20
Cc1cc(C(=O)CN2C(=O)NC(c3ccccc3)(c3ccccc3)C2=O)c(C)n1Cc1ccco1	-7%	-12%	23µM*	?	-3
O=C1NC(=O)C2(CCCc3ccc([N+](=O)[O-])cc32)N1 (stereo unspecified)	4%	5%	5%	1%	6
COc1ccc(-c2c3c(=O)n(C)c(=O)n(C)c3cn2-c2cc(OC)ccc2OC)cc1	?	-17%	23µM*	?	-9
Cc1ccc(C)c(C(=O)N2CCC(c3nc4c(nnn4Cc4ccccc4)c(=O)[nH]3)CC2)c1	.	.	8.2µM*	?	.
CCCCOc1ccc(C(C)NC(=O)c2cccc(Nc3nc4ccccc4n4nnnc34)c2)cc1 (stereo unspecified)	.	.	5.8µM*	5.2µM*	.
CC(=O)c1ccc(N2C(=O)N(Cc3cc(C)ccc3C)c3ccccc3S2(=O)=O)cc1	.	.	18µM*	23µM*	.
Cc1nc2ccc(C(=O)N3CCCC(CO)(Cc4ccc(F)cc4F)C3)cc2nc1C (stereo unspecified)	0%	3%	?	-25%	-11
CC(C)Oc1ccc(S(=O)(=O)N2CCOCC2)cc1NC(=O)C(C)Oc1ccc(F)cc1 (stereo unspecified)	0%	6%	?	?	-17
OCCC1CN(Cc2cccc3nccnc23)CCN1Cc1ccc(F)cc1 (stereo unspecified)	-8%	6%	-11%	-5%	4
CC(=O)Nc1ccc(NC(=O)CS(=O)(=O)c2cn(CC(=O)N3CCCC3)c3ccccc23)cc1	6%	-1%	-3%	-17%	i
NC(=O)C1CCN(Cc2nc3ccccc3c(=O)[nH]2)CC1	6%	5%	-2%	4%	15
